These results are taken from PubChem BioAssay AID2314 (National Center for Advancing Translational Sciences (NCATS), 2010).

Several values for one entry are separate records, joined by “and”; a condition that tells them apart may be missing. Equal values may be shown once. About 37,000 (12%) of roughly 300,000 compounds were called active. Only a selection was taken, and actives are over-represented in it overall. Unmarked numbers belong to inactive results. Cut-off read from the data, not from the text of the source: active = max response mostly above about 13% (no sharp cut-off); inactive = mostly below about 14%.

A short description of the assay: Cycloheximide Counterscreen for Small Molecule Inhibitors of Shiga Toxin. Note: read at 38.3 µM for the half of the compounds with a filed dose; 0% is about no effect. The following applies: cell reporter, cycloheximide protein synthesis inhibition counterscreen; hits give high values. (In general: Counterscreens check selectivity or assay interference.)
With `CC1(C)Cc2cccc(OCC(=O)NCc3ccccc3)c2O1`, the max response is -11.4%. Take `CCn1cc(S(=O)(=O)c2cccc(C)c2)c(=O)c2cc(F)c(N3CCN(C)CC3)cc21`: the max response is -2.21%.

As to `CCOc1ccc(CN2CCN(Cc3c[nH]c4ccccc34)CC2)cc1`, the max response was -0.16%.

On to `Cc1cccc(NC(=S)NCc2ccc3[nH]c4c(c3c2)CCCC4)c1`, for which the max response was 9.68%. Under `O=C(NCCc1ccccc1)Oc1ccc(Cl)cc1` stands 48.1% (active). The value for `COc1ccccc1-c1c(C)nn2c(C)c(C(C)=O)cnc12` was -2.56%; that for `COc1cccc(/C=N/NC(=O)c2[nH]nc3c2CCc2ccccc2-3)c1O` was 6.14%; that for `COc1ccc2nc(SCc3ccccc3)nc(C)c2c1` was 55.9% (active).

In the case of `CCc1nn(CCCC(=O)NCc2ccc(C)cc2)c(=O)c2cc3occc3n12`, the max response was 9.5%. Under `CC1CCCCN1C(=O)CCS(=O)(=O)Cc1ccccc1` (configuration not stated) stands -0.307%; under `Oc1ccc(-c2[nH]ncc2-c2nc3ccccc3s2)c(O)c1`, 10.7%; under `COc1ccccc1CCNS(=O)(=O)c1cc2c3c(c1)C(C)C(=O)N3CCC2` (configuration not stated), 4.12%. In the case of `CCOc1ccc(S(=O)(=O)Nc2nc3cc(OC)ccc3s2)cc1`, the max response was -4.35%. The value for `CCOC(=O)N1CCN(S(=O)(=O)c2ccc(OC)cc2)CC1` was -1.81%; that for `CC(C)c1nc(SCC(=O)Nc2cccc(C(=O)O)c2)c2c3c(sc2n1)CCCC3` was 2.36%; that for `N#Cc1cccc(CN2CCC(=O)N([C@H](CO)c3ccccc3)CC2)c1` was -0.681%. Under `Cc1ccccc1NC(=O)CCOc1ccccc1` stands 32.8% (active). Under `O=C(Nc1ccc(-n2ccnc2P(=O)(O)c2ccccc2)cc1)c1ccccc1Br` stands 2.05%; under `Cc1ccc(C2NC(C(=O)O)CS2)cc1` (configuration not stated), 1.34%. For `O=C(NCCc1ccc(Cl)cc1)c1cccc(N2CCCC2=O)c1`, the max response was 21.3% (active). `CC(OC(=O)c1ccc2ccccc2n1)C(=O)c1ccccc1` (configuration not stated): the max response was 25.1% (active). Regarding `COc1ccc(Cc2nnc(N/N=C/c3ccccc3O)[nH]c2=O)cc1OC`, the max response was -1.41%. As for `CCc1ccccc1NC(=O)CSc1nnc([C@@H](NC(=O)OC(C)(C)C)C(C)CC)o1` (some centres not stated), the max response is -3.76%. `O=C(Cc1ccsc1)N1CCN(S(=O)(=O)c2cc(C(F)(F)F)cc(C(F)(F)F)c2)CC1`: the max response was -2.13%. For `COc1ccc(NS(=O)(=O)c2cc3c(cc2C)N(C(C)=O)CCO3)cc1`, the max response is -2.57%. Under `CCOC(=O)c1ccccc1NC(=O)CC1Nc2ccccc2NC1=O` (configuration not stated) stands -6.08%; under `COc1ccc(F)c(-c2nc(CN3CCC(c4ccccc4)CC3)c(C)o2)c1`, -1.94%; under `COc1ccc2c(c1)C(=C(C#N)C#N)C(=O)N2CCc1ccccc1`, 13.7% (active).

In the case of `COc1ccc(-c2c(C#Cc3ccccc3)c3ccccc3n2C)cc1`, the max response was 40% (active).

In the case of `O=c1oc(-c2ccccc2NS(=O)(=O)c2ccc(Cl)cc2)nc2ccccc12`, the max response is -0.333%. Under `CCOC(=O)c1c(NC(=O)C(C)Sc2c[nH]c3ccccc23)sc2c1CCC2` (configuration not stated) stands -0.942%; under `CCC(C(=O)Nc1ccc(C(C)C)cc1)c1ccccc1` (configuration not stated), -1.28%; under `S=C(NCCCc1ccccc1)Nc1ccc(Br)cc1`, 9.21%. Regarding `CCNS(=O)(=O)c1ccc(CCC(=O)N2CCN(c3cc(Cl)ccc3C)CC2)cc1`, the max response is -1.74%. Under `CCOC(=O)C1=C(c2ccccc2)NC(=O)NC1c1cc(OCC)c(O)c([N+](=O)[O-])c1` (configuration not stated) stands -1.22%; under `Cc1ccc(CNC(=O)Cn2cnc(S(=O)(=O)N3CCCCC3)c2)o1`, 6.21%. For the compound `COc1ccc(C)cc1NC(=O)c1ccc(-c2ccc(C(C)=O)cc2)o1`, the max response was 16%.

With `CCN(CC)C(=O)CSc1nnc(-c2cccc(OC)c2)o1`, the max response is 41% (active).

With `CCc1ccc(C(=O)CSc2nnc(C)c(=O)[nH]2)cc1`, the max response is 1.57%. The value for `CCN1C(=S)N[C@@H](CCc2ccccc2)[C@H](C(=O)OC)[C@H]1C` was -1.59% and -1.62%.

Consider `O=C(NC1CCN(Cc2ccccc2)CC1)c1ccc(Oc2cc(Cl)cc(Cl)c2)o1`, for which the max response is -0.55%. `COc1ccc(C/C(C)=N/NC(=O)c2ccncc2)cc1`: the max response is 3.76%. For `CC(=O)c1cnc(SCCN2C(=O)c3ccccc3C2=O)nc1C`, the max response is 6.2%. The value for `CC(C)N1CCC(N2CCN(Cc3cccnc3)CC2CCO)CC1` (configuration not stated) was -0.86%. Under `COc1ccc(N2CCN(C(=O)[C@@H](NC(=O)c3cc(OC)cc(OC)c3)C(C)C)CC2)cc1` stands -0.698%. On to `COc1ccccc1NC(=O)c1ccc(N2CC3CC(C2)c2cccc(=O)n2C3)c(NC(=O)c2cccnc2)c1` (configuration not stated), for which the max response is -5.5%. Under `Cc1cc(C)cc(NC(=O)N2CCCCCCC2)c1` stands -5.05%. The value for `COc1ccc(-c2n[nH]c(C)c2-c2ccccc2OC)c(O)c1` was -4.33%; that for `CC(CCc1ccccc1)NC(=O)COC(=O)c1ccc(F)cc1` (configuration not stated) was -6.34%. Under `Cc1ccc(NC(=O)OCc2cncs2)cc1` stands 28.5% (active); under `COCc1cc(C)nc2sc(C(=O)NC3CCCCC3)c(N)c12`, 11.4%. With `c1ccc(COc2ccccc2CNCc2cccnc2)cc1`, the max response was 2.03%. The value for `CC(=O)Nc1cccc(/C(C)=N/NC(=O)c2ccccc2Cl)c1` was 8.8%.

On to `CC1CC(C)CN(C(=O)CSc2ccsc2[N+](=O)[O-])C1` (configuration not stated), for which the max response is 25.5%. For the compound `O=C(Nc1cccc(CCc2ccccn2)c1)c1ccc(Cl)cc1`, the max response is 11%. Take `CCc1ccccc1NC(=O)c1cc(-c2ccc3c(c2)OCO3)on1`: the max response is 4.1%. As to `CC(=O)N(CCCN(C)C)c1nc2ccc(C)cc2s1`, the max response is 7.76%. Under `C/C=C/c1ccc(OCC(O)CN2CCCCCCC2)c(OC)c1` (configuration not stated) stands 9.28%. As for `Cc1cc(-c2cccs2)nc(-n2cccc2)n1`, the max response is 16.4%.

Consider `CS(=O)(=O)N1CCN(CC(=O)NC2CCCC2)CC1`, for which the max response was 2.24%. Consider `O=C(O)/C=C\C(=O)Nc1ccc(OCc2ccccc2)cc1`, for which the max response was 21.5%. On to `O=C(Nc1ccccc1N1CCN(c2ccccc2)CC1)c1cccc(F)c1`, for which the max response was -4.37%. The value for `COc1ccc(NC(=O)c2cnc(NS(=O)(=O)c3ccccc3)nc2)cc1` was -2.55%; that for `CN(CCC1CCOCC1)Cc1cn[nH]c1-c1ccc(-c2ccccc2)cc1` was 19% (active). The value for `Cc1ccc(Cn2c(=N)c(S(=O)(=O)c3ccc(C)cc3)cc3c(=O)n4ccccc4nc32)cc1` was -2.4%. The value for `COc1cccc(OC)c1OCCN1CCN(C(=O)c2ccco2)CC1` was -3.58%; that for `CC(C)=CCCC(C)CN1CCC(n2nccc2NC(=O)c2ccccc2)CC1` (configuration not stated) was -5.01%; that for `Cc1nc2ccccc2nc1N/N=C/c1ccc(O)cc1O` was 25% (active). In the case of `Cc1cc(S(=O)(=O)N2CCOCC2)ccc1OCC(=O)Nc1cccc(C(F)(F)F)c1`, the max response was -3.96%. Under `O=C(NCCc1ccc2c(c1)OCCO2)c1cc2ccccc2o1` stands 8.84%; under `Cc1ccc(C)c(NC(=S)NCC(c2cccnc2)N2CCOCC2)c1` (configuration not stated), -3.15%; under `CCCCCOc1ccc(CSC2=NCCN2)cc1[N+](=O)[O-]`, 16.2% (active). Under `CN(c1ccc(OCC(=O)OCC(=O)Nc2cccc([N+](=O)[O-])c2)cc1)S(=O)(=O)c1ccc(F)cc1` stands 5.41%.

Regarding `O=C(CNC(=O)c1ccc(F)cc1)c1ccccc1`, the max response was 30% (active). Under `COC(=O)C1=C(N)Oc2cc(C)[nH]c(=O)c2C1c1ccc(Cl)cc1` (configuration not stated) stands 0.893%; under `Cc1cc(/C=C2/NC(=O)NC2=O)c(C)n1-c1cccnc1`, 7.98%; under `Cc1ccc2nc(-c3ccncc3)cc(C(=O)Nc3ccncc3)c2c1`, 6.6%. Under `CN1CCN(NC(=O)c2ccc(S(=O)(=O)N3CCCCCC3)cc2)CC1` stands -2.75%; under `O=C(NCc1ccccc1Cl)C1CCN(S(=O)(=O)c2cccc3nonc23)CC1`, 7.56%. Under `COc1ccc(OC)c(CCNC(=O)c2nn(C)c3c2CS(=O)(=O)c2ccccc2-3)c1` stands -1.16%; under `Cc1ccc(O)c(NC(=O)COc2cc(C)ccc2C)c1`, 28.6% (active); under `Cc1ccc(C(=O)OC2CCCN(C)C2)cc1` (configuration not stated), 6.14%.

With `COc1ccc(OCC(=O)N2CCN(C(=O)COc3ccccc3)CC2)cc1`, the max response is -5.08%. The value for `O=C(Cc1c(F)cccc1Cl)Nc1ccc(-n2cnnn2)cc1` was 8.09%. Under `CC(O)C(NS(=O)(=O)c1ccc(Cl)cc1)C(=O)OCc1cc([N+](=O)[O-])cc2c1OCOC2` (configuration not stated) stands -0.904%; under `O=C(NCCN1CCOCC1)c1ccc2c(c1)N(Cc1ccc(Cl)cc1)CCS2`, -1.99%. Under `CC(=O)NCC(=O)NC1CCCc2c1cnn2-c1ccccc1F` (configuration not stated) stands 5.35%; under `C/C(=N/NC(=O)c1ccncc1)c1ccc2c(c1)OCO2`, 0.639%; under `CCOc1cc(NC(=O)Nc2ccccc2)c(OCC)cc1NC(=O)CC`, -3.19%. Consider `COC(=O)CSc1nc(C2CC2)nc2ccccc12`, for which the max response was -1.2%. The value for `O=C(Nc1ccc(NC(=O)c2cccs2)cc1)c1ccc2ccccc2c1` was 21.9%; that for `Clc1ccc(-n2nnnc2-c2cnc(-c3ccccn3)nc2-c2cccs2)cc1` was -3.52%.
